The text below walks through data of ChEMBL document CHEMBL1961873, “Compounds: GSK PKIS; Assays: Nanosyn kinase panel” (2012).

Test [1] deals with Tyrosine-protein kinase Fyn (Homo sapiens) (UniProt P06241). The following applies: at 1 µM.
In test [2] the target is Tyrosine-protein kinase HCK (Homo sapiens) (UniProt P08631). The following applies: at 0.1 µM.
The target is the same in test [3]. To be noted: at 1 µM.
Test [4] deals with Insulin-like growth factor 1 receptor (Homo sapiens) (UniProt P08069). The following applies: at 0.1 µM.
The target is the same in test [5]. To be noted: at 1 µM.
Test [6] concerns the target Insulin receptor (Homo sapiens) (UniProt P06213). The following applies: at 0.1 µM.
Test [7] has the same target. The following applies: at 1 µM.
Test [8] has as its target Insulin receptor-related protein (Homo sapiens) (UniProt P14616). The following applies: at 0.1 µM.
For test [9] the target is unchanged. The following applies: at 1 µM.
Test [10] addresses T1, Tyrosine-protein kinase ITK/TSK (Homo sapiens) (UniProt Q08881).
T1 sequence (whole entry): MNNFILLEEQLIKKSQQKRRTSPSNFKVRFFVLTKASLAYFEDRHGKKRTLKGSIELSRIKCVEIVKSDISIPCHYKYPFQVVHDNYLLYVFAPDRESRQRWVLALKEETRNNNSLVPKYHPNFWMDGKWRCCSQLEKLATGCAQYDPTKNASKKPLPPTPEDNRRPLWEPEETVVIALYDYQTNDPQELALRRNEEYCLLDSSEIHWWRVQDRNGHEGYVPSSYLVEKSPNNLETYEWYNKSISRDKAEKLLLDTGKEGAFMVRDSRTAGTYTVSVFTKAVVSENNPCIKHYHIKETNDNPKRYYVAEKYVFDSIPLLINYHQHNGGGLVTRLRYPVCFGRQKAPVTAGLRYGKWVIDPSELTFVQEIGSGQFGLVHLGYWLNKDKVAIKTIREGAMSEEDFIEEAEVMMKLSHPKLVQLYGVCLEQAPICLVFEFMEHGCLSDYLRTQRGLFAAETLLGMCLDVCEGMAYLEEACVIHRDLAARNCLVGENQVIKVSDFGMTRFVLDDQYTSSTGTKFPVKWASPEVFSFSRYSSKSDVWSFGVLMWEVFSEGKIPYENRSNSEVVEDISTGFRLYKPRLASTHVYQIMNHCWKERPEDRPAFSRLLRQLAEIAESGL
To be noted: at 0.1 µM.

Test [11] addresses T1, Tyrosine-protein kinase ITK/TSK (Homo sapiens). The following applies: at 1 µM.
In test [12] the target is Tyrosine-protein kinase JAK1 (Homo sapiens) (UniProt P23458). The following applies: at 0.1 µM.
The target is the same in test [13]. To be noted: at 1 µM.
Test [14] concerns the target Tyrosine-protein kinase JAK2 (Homo sapiens) (UniProt O60674). The following applies: at 0.1 µM.
Test [15] has the same target. The following applies: at 1 µM.
The target in test [16] is T2, Tyrosine-protein kinase JAK3 (Homo sapiens) (UniProt P52333).
T2 sequence (whole entry): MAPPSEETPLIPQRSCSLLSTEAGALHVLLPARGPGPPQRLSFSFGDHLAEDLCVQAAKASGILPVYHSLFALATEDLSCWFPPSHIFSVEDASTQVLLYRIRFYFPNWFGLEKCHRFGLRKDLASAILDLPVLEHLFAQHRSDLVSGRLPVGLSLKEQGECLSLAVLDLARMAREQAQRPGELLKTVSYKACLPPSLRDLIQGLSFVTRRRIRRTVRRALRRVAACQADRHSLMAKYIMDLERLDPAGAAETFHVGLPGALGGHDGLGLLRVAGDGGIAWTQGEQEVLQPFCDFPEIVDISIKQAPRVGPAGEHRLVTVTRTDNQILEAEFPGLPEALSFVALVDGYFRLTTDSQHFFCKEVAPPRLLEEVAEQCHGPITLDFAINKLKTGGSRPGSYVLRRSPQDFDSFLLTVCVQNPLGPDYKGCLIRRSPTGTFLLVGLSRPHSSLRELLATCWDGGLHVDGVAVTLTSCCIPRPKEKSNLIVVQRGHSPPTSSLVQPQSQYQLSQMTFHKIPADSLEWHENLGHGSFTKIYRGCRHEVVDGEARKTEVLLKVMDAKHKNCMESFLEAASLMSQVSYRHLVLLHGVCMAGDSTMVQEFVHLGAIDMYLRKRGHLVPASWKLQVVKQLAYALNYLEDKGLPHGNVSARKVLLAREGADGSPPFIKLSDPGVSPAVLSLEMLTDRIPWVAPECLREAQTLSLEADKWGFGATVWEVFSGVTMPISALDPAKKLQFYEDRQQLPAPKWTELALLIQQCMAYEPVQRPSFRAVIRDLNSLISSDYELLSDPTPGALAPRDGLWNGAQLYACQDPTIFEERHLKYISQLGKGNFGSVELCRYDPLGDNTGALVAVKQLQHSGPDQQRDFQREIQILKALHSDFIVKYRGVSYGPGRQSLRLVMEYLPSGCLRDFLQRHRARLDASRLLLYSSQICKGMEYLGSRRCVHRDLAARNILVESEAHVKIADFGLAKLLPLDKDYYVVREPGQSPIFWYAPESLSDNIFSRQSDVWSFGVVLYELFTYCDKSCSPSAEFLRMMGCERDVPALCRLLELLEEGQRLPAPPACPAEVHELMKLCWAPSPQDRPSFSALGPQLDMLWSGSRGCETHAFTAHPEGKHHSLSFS
The following applies: at 0.1 µM.

Test [17] concerns the target T2, Tyrosine-protein kinase JAK3 (Homo sapiens). To be noted: at 1 µM.
Test [18] addresses Vascular endothelial growth factor receptor 2 (Homo sapiens) (UniProt P35968). The following applies: at 0.1 µM.
Test [19] shares this target. The following applies: at 1 µM.
Test [20] concerns the target Mast/stem cell growth factor receptor Kit (Homo sapiens) (UniProt P10721). To be noted: at 0.1 µM.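 Also: values are mean inhibition of KIT, from the GSK PKIS dataset.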

Vascular endothelial growth factor receptor 2 (Homo sapiens), sequence (P35968 whole entry): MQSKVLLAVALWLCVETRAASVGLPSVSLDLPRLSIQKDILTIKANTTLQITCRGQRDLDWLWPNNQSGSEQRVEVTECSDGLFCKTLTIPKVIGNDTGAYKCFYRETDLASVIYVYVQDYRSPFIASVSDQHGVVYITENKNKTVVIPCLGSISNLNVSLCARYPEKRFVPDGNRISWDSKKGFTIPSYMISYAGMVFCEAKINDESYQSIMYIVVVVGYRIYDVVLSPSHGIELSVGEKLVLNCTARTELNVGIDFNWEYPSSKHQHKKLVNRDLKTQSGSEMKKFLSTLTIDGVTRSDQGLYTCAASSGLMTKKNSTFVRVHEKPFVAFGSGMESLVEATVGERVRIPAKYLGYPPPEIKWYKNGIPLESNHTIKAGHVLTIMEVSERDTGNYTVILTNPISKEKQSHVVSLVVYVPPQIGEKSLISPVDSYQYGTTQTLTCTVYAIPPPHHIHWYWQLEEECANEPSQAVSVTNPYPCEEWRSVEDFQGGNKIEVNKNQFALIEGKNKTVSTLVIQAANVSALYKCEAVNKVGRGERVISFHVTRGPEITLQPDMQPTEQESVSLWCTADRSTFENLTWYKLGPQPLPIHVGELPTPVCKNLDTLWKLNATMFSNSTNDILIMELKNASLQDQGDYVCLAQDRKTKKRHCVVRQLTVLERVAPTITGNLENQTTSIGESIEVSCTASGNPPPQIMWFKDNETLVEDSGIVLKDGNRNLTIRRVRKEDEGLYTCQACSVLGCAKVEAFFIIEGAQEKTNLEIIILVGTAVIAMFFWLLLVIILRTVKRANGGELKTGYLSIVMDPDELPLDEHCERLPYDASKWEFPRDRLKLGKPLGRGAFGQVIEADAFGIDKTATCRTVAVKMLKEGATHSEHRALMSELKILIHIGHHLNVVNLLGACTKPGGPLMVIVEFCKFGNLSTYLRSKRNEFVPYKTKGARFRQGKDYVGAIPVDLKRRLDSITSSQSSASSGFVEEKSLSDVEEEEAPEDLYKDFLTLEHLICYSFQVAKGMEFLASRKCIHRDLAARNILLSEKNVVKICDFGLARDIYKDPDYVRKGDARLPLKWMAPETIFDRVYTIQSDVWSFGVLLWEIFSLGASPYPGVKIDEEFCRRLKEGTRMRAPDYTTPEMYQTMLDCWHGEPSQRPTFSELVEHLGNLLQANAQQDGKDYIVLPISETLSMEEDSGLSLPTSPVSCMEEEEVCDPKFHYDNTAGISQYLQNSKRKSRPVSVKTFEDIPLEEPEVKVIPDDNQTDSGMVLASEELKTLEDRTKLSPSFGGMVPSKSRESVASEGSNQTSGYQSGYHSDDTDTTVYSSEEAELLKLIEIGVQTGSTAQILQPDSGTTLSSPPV
Insulin receptor-related protein (Homo sapiens), sequence (P14616 27-742 limits assumed): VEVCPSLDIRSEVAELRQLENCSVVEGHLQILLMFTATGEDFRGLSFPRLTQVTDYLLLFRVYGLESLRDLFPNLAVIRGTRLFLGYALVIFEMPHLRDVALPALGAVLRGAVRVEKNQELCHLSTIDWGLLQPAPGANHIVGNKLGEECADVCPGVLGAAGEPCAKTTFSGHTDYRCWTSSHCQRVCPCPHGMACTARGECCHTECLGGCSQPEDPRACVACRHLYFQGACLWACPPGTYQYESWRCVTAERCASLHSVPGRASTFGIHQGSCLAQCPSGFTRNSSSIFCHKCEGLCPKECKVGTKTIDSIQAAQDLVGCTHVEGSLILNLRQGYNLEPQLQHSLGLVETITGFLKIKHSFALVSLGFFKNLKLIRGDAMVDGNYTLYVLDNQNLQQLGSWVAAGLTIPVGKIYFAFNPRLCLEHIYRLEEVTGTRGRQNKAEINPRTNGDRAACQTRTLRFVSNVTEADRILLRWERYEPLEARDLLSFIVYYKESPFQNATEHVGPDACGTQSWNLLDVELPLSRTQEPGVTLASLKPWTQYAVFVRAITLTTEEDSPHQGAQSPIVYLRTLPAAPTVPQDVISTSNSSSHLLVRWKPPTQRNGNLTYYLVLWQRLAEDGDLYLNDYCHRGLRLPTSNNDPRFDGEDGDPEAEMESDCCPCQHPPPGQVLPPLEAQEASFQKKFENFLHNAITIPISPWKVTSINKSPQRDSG
Insulin receptor-related protein (Homo sapiens), sequence (P14616 747-1297 limits assumed): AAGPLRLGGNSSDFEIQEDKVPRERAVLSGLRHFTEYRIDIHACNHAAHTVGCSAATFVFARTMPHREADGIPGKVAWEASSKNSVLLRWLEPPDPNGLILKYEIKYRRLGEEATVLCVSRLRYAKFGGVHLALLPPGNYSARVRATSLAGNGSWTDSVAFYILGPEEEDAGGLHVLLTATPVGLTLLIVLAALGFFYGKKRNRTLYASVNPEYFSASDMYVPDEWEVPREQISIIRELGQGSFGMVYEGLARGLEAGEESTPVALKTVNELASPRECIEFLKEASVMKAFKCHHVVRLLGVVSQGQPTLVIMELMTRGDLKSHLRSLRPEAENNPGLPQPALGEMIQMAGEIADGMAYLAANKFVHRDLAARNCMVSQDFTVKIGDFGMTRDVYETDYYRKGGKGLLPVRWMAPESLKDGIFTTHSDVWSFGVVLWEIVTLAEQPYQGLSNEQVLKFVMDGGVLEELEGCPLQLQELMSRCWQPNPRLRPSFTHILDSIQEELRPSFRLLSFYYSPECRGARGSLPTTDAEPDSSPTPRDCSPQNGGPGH
Insulin-like growth factor 1 receptor (Homo sapiens), sequence (P08069 31-736 limits assumed): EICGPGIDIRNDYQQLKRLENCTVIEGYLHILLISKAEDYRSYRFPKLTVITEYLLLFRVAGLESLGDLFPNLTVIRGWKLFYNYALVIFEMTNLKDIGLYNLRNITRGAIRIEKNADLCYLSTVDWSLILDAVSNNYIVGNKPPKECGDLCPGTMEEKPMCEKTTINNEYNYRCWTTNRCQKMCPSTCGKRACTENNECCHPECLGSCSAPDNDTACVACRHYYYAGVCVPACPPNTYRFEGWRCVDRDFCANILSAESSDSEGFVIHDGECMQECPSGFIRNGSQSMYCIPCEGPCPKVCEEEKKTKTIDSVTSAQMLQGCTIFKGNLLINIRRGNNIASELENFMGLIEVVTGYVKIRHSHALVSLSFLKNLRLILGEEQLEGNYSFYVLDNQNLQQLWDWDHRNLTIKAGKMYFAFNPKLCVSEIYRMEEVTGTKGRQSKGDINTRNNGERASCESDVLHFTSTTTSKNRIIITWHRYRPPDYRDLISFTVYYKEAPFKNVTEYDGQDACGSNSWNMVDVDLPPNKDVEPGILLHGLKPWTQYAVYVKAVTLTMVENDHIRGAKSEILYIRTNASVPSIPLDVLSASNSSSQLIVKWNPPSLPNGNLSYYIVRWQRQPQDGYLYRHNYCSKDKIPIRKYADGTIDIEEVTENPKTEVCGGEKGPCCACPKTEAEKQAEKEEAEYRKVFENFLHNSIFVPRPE
Insulin-like growth factor 1 receptor (Homo sapiens), sequence (P08069 741-1367 limits assumed): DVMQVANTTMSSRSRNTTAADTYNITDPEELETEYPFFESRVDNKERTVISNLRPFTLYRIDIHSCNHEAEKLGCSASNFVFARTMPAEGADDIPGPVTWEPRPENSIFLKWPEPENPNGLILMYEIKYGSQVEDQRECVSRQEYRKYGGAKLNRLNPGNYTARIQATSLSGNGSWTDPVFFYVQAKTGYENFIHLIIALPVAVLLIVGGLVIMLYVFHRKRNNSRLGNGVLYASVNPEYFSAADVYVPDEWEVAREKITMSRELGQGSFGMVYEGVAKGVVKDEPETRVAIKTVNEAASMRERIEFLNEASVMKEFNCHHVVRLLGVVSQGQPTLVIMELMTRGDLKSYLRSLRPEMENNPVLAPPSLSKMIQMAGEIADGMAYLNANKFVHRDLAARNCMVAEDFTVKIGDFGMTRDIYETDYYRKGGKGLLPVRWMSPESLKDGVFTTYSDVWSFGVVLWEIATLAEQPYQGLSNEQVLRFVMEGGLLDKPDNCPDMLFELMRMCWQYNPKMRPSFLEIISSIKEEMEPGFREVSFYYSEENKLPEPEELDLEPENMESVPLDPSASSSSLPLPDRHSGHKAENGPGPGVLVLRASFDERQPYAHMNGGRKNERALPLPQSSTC
Tyrosine-protein kinase HCK (Homo sapiens), sequence (P08631 2-526 limits assumed): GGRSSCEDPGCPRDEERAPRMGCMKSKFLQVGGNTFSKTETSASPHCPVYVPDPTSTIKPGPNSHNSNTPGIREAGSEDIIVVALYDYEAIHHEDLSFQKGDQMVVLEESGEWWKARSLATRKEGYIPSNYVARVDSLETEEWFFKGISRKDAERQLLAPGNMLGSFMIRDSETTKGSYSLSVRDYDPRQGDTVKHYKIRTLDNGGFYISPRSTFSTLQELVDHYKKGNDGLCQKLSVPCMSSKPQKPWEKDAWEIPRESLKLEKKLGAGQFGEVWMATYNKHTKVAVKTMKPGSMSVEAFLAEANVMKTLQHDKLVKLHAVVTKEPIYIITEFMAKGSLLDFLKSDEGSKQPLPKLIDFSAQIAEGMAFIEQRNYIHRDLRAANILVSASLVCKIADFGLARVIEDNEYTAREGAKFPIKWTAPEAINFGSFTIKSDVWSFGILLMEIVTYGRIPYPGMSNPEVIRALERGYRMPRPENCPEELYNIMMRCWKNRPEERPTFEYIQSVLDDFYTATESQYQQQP
Tyrosine-protein kinase Fyn (Homo sapiens), sequence (P06241 2-537 limits assumed): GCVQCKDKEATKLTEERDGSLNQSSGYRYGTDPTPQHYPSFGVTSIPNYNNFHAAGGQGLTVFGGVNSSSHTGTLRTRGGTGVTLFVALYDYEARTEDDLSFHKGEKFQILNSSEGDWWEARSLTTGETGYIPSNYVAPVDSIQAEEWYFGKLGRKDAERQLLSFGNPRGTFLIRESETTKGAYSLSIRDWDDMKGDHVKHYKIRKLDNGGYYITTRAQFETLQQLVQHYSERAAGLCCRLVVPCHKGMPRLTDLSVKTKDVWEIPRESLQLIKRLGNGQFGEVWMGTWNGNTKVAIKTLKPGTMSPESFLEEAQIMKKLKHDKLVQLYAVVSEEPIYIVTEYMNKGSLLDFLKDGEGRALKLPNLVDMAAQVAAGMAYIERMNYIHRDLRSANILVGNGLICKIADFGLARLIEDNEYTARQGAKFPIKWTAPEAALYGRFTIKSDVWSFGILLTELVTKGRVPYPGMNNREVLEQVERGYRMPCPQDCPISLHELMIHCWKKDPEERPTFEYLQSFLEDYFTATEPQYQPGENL

Regarding `COc1cccc(-c2c[nH]c3c(N/N=C/c4ccncc4)ncnc23)c1`, the inhibition (commonly the change of the read-out against control, counted positive when it falls) amounted to 58.7% in test [1]; 12.8% in [2]; 51.8% in test [3]; 0.05% in test [4]; 2.22% in test [5]; 1.17% in test [6]. The inhibition in [7] came out at 3.79%; in test [8], 3.25%; in test [9], 2.79%; in test [10], 1.15%; in [11] it was 3.59%; in [12], 4.4%. In addition, the inhibition in test [13] was determined as 15.3%; in test [14] it was 1.76%; in test [15], 15.1%; in [16], 0.32%; in test [17], 24.9%; in test [18] it was 17.6%. The inhibition worked out at 61% in test [19] and 45.5% in [20].
With `COc1ccc2c(-c3ccnc(Nc4cccc(OC(F)(F)F)c4)n3)cnn2n1`, the inhibition in test [1] turned out to be 7.69%; in [2], 5.89%; in test [3] it was 11.3%; in test [4], 3.31%; in test [5], 5.36%; in [6], 4.34%. The inhibition in test [7] amounted to 8.18%; in test [8] it was 4.74%; in [9], 3.42%; in test [10], 1.46%; in test [11] it was 2.38%; in [12], 4.66%. Moreover, the inhibition in test [13] was 13%; in [14] it was 1.65%; in test [15], 10.9%; in test [16], -0.93%; in test [17], 2.75%; in test [18], 6.22%. Further, the inhibition in [19] was found to be 14.8%; in test [20], 10.7%.
For the compound `COC(=O)Nc1nc2ccc(Oc3ccc(NC(=O)Nc4cccc(Cl)c4)cc3)cc2[nH]1`, the inhibition in test [1] was 2.41%; in test [2] it was 3.38%; in [3], 2.91%; in [4] it was 3.52%; in test [5], 2.1%; in test [6], -1.15%. Moreover, the inhibition in test [7] is 0.68%; in test [8], -1.26%; in test [9] it was -0.57%; in test [10] it was 0.74%; in test [11], 0.42%; in test [12], 0.77%. Also, the inhibition in test [13] is 4.07%; in [14], 0.38%; in test [15] it was -0.26%; in [16], -0.87%; in test [17], -0.3%; in test [18], 32.4%. The results for the inhibition in test [19] and in test [20] were 62.5% and 72.9%, respectively.
On to `CC(C)(CO)CNC(=O)c1ccc2c(c1)/C(=N/Nc1ccc(S(N)(=O)=O)cc1)C(=O)N2`, for which the inhibition is 53.7% in [1]; 0.91% in [2]; 21.2% in [3]; -4.8% in [4]; -2.3% in test [5]; -1.59% in test [6]. For the same compound, the inhibition in test [7] was -0.37%; in test [8], -2%; in [9] it was -2.31%; in [10], -1.6%; in test [11], 1.2%; in [12], 1.29%. Besides, the inhibition in test [13] is 2.13%; in test [14], -1.03%; in test [15], 1.02%; in [16], -0.67%; in [17] it was 13.5%; in [18] it was 9.03%. The inhibition in test [19] was 56%; in test [20] it was -4.53%.
As for `Nc1nc(-c2ccc(F)cc2)c(-c2ccc3ncccc3n2)s1`, the inhibition in [1] is 12.4%; in test [2], 5.89%; in [3] it was 17.5%; in [4], 4.9%; in [5] it was 24.4%; in test [6] it was 6.61%. Moreover, the inhibition is 43.3% in [7]; 2.47% in [8]; 1.87% in test [9]; 2.58% in [10]; 2.71% in [11]; 2.95% in [12]. Moreover, the inhibition in test [13] was 6.76%; in test [14], 2.05%; in [15], 4.07%; in [16], -0.98%; in test [17] it was 1.8%; in test [18] it was 33.2%. The inhibition in [19] is 71.1%; in test [20], 3.28%.
On to `CC1=C(C(=O)Nc2cc(Cl)c3[nH]ncc3c2)C(c2ccc(C(F)(F)F)cc2)CC(=O)N1` (stereo not given), for which the inhibition stood at 4.45% in test [1]; 4.68% in test [2]; 6.23% in test [3]; 2.66% in test [4]; 2.67% in test [5]; 5.06% in [6]. Besides, the inhibition in test [7] was 6.02%; in [8], 0.76%; in test [9], 1.79%; in test [10], 1.11%; in test [11], 2.35%; in test [12], 9.58%. Besides, the inhibition in [13] worked out at 51.5%; in [14] it was 2.99%; in test [15] it was 29.2%; in test [16] it was 2.49%; in test [17], 42.3%; in [18], 4.67%. The results for the inhibition in test [19] and in [20] were 6.91% and 4.2%, respectively.
On to `Fc1ccc(-c2cc(-c3c[nH]nc3-c3ccccn3)ccn2)cc1`, for which the inhibition in test [1] was 5%; in test [2] it was 5.58%; in test [3], 6.04%; in [4], 0.26%; in test [5], 1.04%; in [6], 6.47%. The inhibition turned out to be 5.34% in test [7]; 2.45% in test [8]; 2.16% in test [9]; 0.99% in test [10]; 0.13% in test [11]; 4.79% in test [12]. The inhibition in [13] was 14.2%; in test [14] it was 1%; in test [15] it was 0.86%; in [16], -0.89%; in test [17] it was -3.5%; in test [18], 7.31%. The inhibition was 22.2% in test [19] and 5.29% in test [20].
